# Compound activity as filed in PubChem.
# Nrf2 inh: Nrf2 qHTS screen for inhibitors; A549 ARE-Fluc reporter, luciferase luminescence, 18-24 h; AID 504444, 2011; Potency, µM (top dose mostly 46 µM), without a hit: at the highest dose activity change, negative = inhibition, usual class: inhibitors; actives 2.1% (n = 360,000); also: potency is read from the fitted curve at half-maximal effect; % is scaled to controls: 0 for no effect and ±100 for the full control effect; nearly all actives have a fitted effect of over 60% in size
#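 A549 ARE_Fluc cells, 5000/well, 5% FBS OPTI-MEM; compounds in dose-response, 18-24 h at 37 °C/5% CO2; CellTiter-Fluor viability read (Ex 405/Em 525), then BugLite luciferase luminescence = Nrf2 activity.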
# IL2 activator: qHTS of IL-2 Activators; IL-2 activation reporter assay, cell-based qHTS; stimulated with anti-CD3/CD4/CD28 beads; in transgenic mouse T cells; activation, % (series mostly up to about 46 µM); actives 0.065% (n = 360,000); in the data active = activation above about 50%; inconclusive = mostly about 30% to 49%; also: 0% is about no effect
#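 First, unstimulated transgenic mouse T cells were exposed to compound for 60 min. Next, anti-CD3/anti-CD4-coated beads with anti-CD28 were added. Finally, after 18 h at 37 degrees C, EGFP and DsRed were imaged.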
# ClpP mod: qHTS Assay for Activators of ClpP; ATP-dependent Clp protease proteolytic subunit (Bacillus subtilis (strain 168)), P80244; purified B. subtilis ClpP, FRET peptide cleavage, 20 min; Potency, µM (doses to about 57.5 µM), for inactives: at the top dose activity change, negative = active; actives 1.9% (n = 340,000); AID 651965, 2013; active = well fitted falling curve with a large enough effect; inconclusive = small, poorly fitted or top-dose-only effect; inactive = no such curve, though single readings can be large or run the other way; also: potency is read from the fitted curve at half-maximal effect; the source files actives as falling curves though it sought activators and does not explain the sign; nearly all actives have a fitted effect of over 65% in size
#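 Purified B. subtilis ClpP, 10 microg/mL final in Tris/HCl pH8 with KCl, BSA, glycerol and Tween-20, cleaved an Abz/nitrotyrosine-quenched decapeptide. Fluorescence (ex 320, em 430) was read at 0 and 20 min at room temperature. Delta was normalized to 5.8 microM ADEP and DMSO/no-enzyme controls.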
# Nrf2 ARE act: qHTS of Nrf2 Activators | AREc32 ARE-luciferase reporter (MCF7-derived line), luminescence, 24 h | Potency, µM (top dose mostly 46.1 µM), for the others: at the top dose activation, most hits filed as activators | actives 0.31% (n = 410,000); also: potency is read from the fitted curve at half-maximal effect; % of control where 0% means no effect; nearly all actives have a fitted effect of over 65% in size
#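 ARE activation measured as luciferase luminescence (Steady-Glo, 30 min RT) in AREc32_Fluc cells after 24 hr compound exposure at 37 deg C, 5% CO2; cells seeded overnight at 1000/well in OPTI-MEM, 5% FBS.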
# A549 tox: Nrf2 qHTS screen for inhibitors: counterscreen for cytotoxicity; A549 ARE-Fluc cells, CellTiter-Fluor viability, 18-24 h; Potency, µM (titrated, usually from 46 µM), inactives show top-dose activity change, negative = cytotoxicity, most hits filed as inhibitors; actives 0.16% (n = 390,000); also: potency is read from the fitted curve at half-maximal effect; % is scaled to controls: 0 for no effect and ±100 for the full control effect
#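 A549 ARE-Fluc cells in 5% FBS OPTI-MEM, 5000 cells/well, rested 2 h then exposed to compounds in concentration-response for 18-24 h at 37 °C. Viability by CellTiter-Fluor fluorescence (Ex 405/Em 525) after 30 min; luciferase luminescence (BugLite, 15 min, RT) read afterwards.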
# miR-21 reporter: qHTS Assay for Modulators of miRNAs and/orActivators of miR-21; 340,000 tested, under 10 active; Potency, µM (highest dose often 38.3 µM), for the others: at the top dose activity change, positive = activation, most hits filed as activators; AID 2288, 2010; HeLa miR-21 FLuc reporter, luciferase, 48 h;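 also: % of control where 0% means no effect; miR-21 action dims this reporter so a rising signal means less miR-21 action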
#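 HeLa cells endogenously expressing miR-21, stably carrying CMV-driven firefly luciferase with a downstream miR-21 binding site, 2000 cells/well. Titrations up to approximately 40 uM, 48 hours; luciferase luminescence read.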
# * marks the source's active call; other numbers are inactive results; u = inconclusive; x = not tested or not shown; [ ] = dose if it differs, or a comment. In the library only some 3.7% were active in any assay of this set; here they are far more common. Unless noted, calls follow the shape of the dose curve; as a rule, active = well fitted curve in the direction sought with a large enough effect; inconclusive = small, poorly fitted or top-dose-only effect, or another doubt; inactive = no such curve, though single readings can be large; an effect the other way counts as inactive or inconclusive.
SMILES,Nrf2 inh,IL2 activator,ClpP mod,Nrf2 ARE act,A549 tox,miR-21 reporter
N#Cc1c(N)n(CCOC(=O)c2cccc(Br)c2)c2nc3ccccc3nc12,-8%,0,u,3%,-4%,-1%
CCn1c(SCC(=O)Nc2ccc(NC(=O)c3ccco3)c(OC)c2)nc2ccccc2c1=O,u,-2,28µM*,0%,4%,-1%
CSc1nc(N)nc(SCCS(=O)(=O)c2ccc(Cl)cc2)c1C#N,u,-1,-5%,13µM*,-1%[1.84 µM],-4%
Clc1ccc2c(NCc3cccs3)ncnc2c1,16µM*,-3,-2%,0%,-4%,13%
Cc1nc(SCC(=O)Nc2nc3ccccc3s2)c(C#N)c(C)c1C,4.6µM*,1,1%,-2%,14%,u
CC(/C=N/n1c(-c2ccc(C)cc2)n[nH]c1=S)=C\c1ccco1,13%,0,1%,u,16%,-4%
CCOc1ccc(-n2cc(-c3ccccc3)c3c(NCc4ccccc4)ncnc32)cc1,x,x,5%,4%,10%,-3%
O=S(=O)(c1ccc(Br)s1)N1CCN(c2ccnc3cc(Cl)ccc23)CC1,21µM*,-3,x,1%,-6%,5%
O=C(CC1N=C2c3ccccc3N=C(SCc3ccccc3F)N2C1=O)NCCc1ccccc1 (stereo not drawn),x,x,4%,11%,-1%,-8%
COc1ccc(C(=O)/C=C/c2ccc(N3CCCCC3)c([N+](=O)[O-])c2)c(OC)c1,u,-1,1%,13µM*,-22%,-11%
CCOc1ccccc1N(C)C(=O)C1CCCN(c2ncnc3onc(-c4ccc(F)cc4)c23)C1 (stereo not drawn),-26%,x,1%,0%,7%,-2%
CN(C(=O)c1ccc(Oc2ccc([N+](=O)[O-])cc2)cc1)C1CCCCC1,26µM*,-1,-3%,6%,-8%,19%
O=C(CSc1ccc2nc(-c3ccccc3)cn2n1)Nc1cccc(F)c1,x,x,u,3%,0%,-49%
Cc1c(C)n(CC(O)CN2CCCCC2)c2ccccc12 (stereo not drawn),12%,-1,32µM*,2%,-4%,0%
CCc1nc(N)c(C#N)c(-c2ccco2)c1C,-10%,1,-13%,2.5µM*,-2%,-11%
O=C(OCC(=O)N(Cc1ccccc1)Cc1ccccc1)c1ccccc1NCCO,14%,-1,x,1%,-1%,x
O=C(NCc1ccco1)c1ccc(Cn2c(SCc3ccc(F)cc3)nc3cccnc32)cc1,-16%,x,4%,3%,-4%,-1%
Cc1ccccc1CCNC(=O)c1ccc(Cl)c(S(=O)(=O)N2CC(C)OC(C)C2)c1 (stereo not drawn),5.2µM*,-3,-3%,2%,-5%,x
CC(C)COc1ccc(C(=O)OC2CC(C)(C)OCC2CN(C)C)cc1 (stereo not drawn),x,-2,20µM*,2%,4%,-5%
COc1ccc2cc(/C=C3\SC(=S)NC3=O)c(N3CCOCC3)nc2c1,21µM*,-4,-1%,2%,18µM*,-5%
CC(/C=N/n1c(-c2ccncc2)n[nH]c1=S)=C\c1ccco1,16%,0,-1%,7.1µM*,21%,17%
Cc1ccc(C(=O)NCCN(C)C)c(C)c1,12%,-1,0%,0%,-2%,0%
Cc1ccc(S(=O)(=O)N2CCC(CN3C(=O)c4cccc5cccc(c45)C3=O)CC2)cc1,u,-1,25µM*,0%,5%,-13%
CCN1N=C(c2ccccc2)Cn2c1nc1ccccc12,x,0,14µM*,21%,5%,7%
O=C(NCCc1csc2nc(-c3ccccc3F)nn12)C(=O)Nc1cc(F)ccc1F,x,x,u,0%,-1%,-2%
SMILES,Nrf2 inh,IL2 activator,ClpP mod,Nrf2 ARE act,A549 tox,miR-21 reporter
CN(C)c1ccc(C=c2c3ccccc3n3c2c2ccccc2[n+]3C)cc1,8.2µM*,-1,-12%,8%,u,x
CCOc1ccc(S(=O)(=O)NCc2ccco2)c2ccccc12,5%,-2,-16%,13µM*,0%,-18%
O=S(=O)(Nc1cccc2cccnc12)c1ccc(S(=O)(=O)N2CCCC2)cc1,5.2µM*,-2,-11%,u,-10%,24%
O=[N+]([O-])c1ccc2c(c1)C=C/C2=C\c1ccc(C=S)cc1,x,x,1%,x,x,x
CC(=O)N1CCc2c(sc3nc(SCC(N)=O)n(-c4ccc(F)c(Cl)c4)c(=O)c23)C1,-10%[9.27 µM],x,-24%,13%,1%,2%
CCCn1c(/C=N/Nc2nc3ccccc3[nH]2)nc2ccccc21,15µM*,3,-1%,3%[9.22 µM],u,-13%
CC(C)CNC(=O)COc1ccc(Sc2ccc(OCC(=O)NCC(C)C)cc2)cc1,u,0,1%,0%,-4%,0%
CC(=O)c1nc(N2CCN(S(=O)(=O)c3ccc(C)cc3)CC2)c2ccccc2n1,-28%,x,-3%,x,7%,x
Cc1cc(Cl)ccc1Oc1ncnc2oc(-c3ccccc3)cc12,x,3,25µM*,0%,16%,-5%
CCCOc1ccc(-c2nc(C#N)c(N3CCc4ccccc4C3)o2)cc1,-8%,2,16µM*,0%,7%,-3%
CCOC(=O)c1cnn2c1[nH]c(=O)c1ccccc12,x,-2,3.5µM*,2%,8%,-11%
O=[S+]([O-])(c1cc2ccccc2o1)N1CCN([S+](=O)([O-])c2c(F)cccc2F)CC1,-11%,x,x,x,-3%,x
O=C(O)/C=C\C(=O)Nc1ccccc1C(=O)NCc1ccccc1,5%,0,4µM*,u,-2%,-5%
C=Cc1cc(F)c(S(=O)(=O)N2CCN(S(=O)(=O)c3ccc4c(c3)OCCO4)CC2)cc1F,-20%,x,x,x,1%,x
CCC(C)NS(=O)(=O)c1ccc(S(=O)(=O)N2CCCC3(CCCCC3)C2)cc1 (stereo not drawn),21µM*,-4,-2%,0%,-22%,23%
COc1cccc(CNC(=O)C2CCN(Cc3cc4ccccc4n3Cc3ccc(C)cc3)CC2)c1,x,x,-13%,7%,-20%,19%
CSc1cccc(NS(=O)(=O)c2ccc3[nH]cc(C(=O)N4CCCCCC4)c(=O)c3c2)c1,13%,x,-15%,0%,1%,-4%
CC(C)c1ccc(NC2CCCN(C(=O)c3n[nH]c4c3CCC4)C2)cc1 (stereo not drawn),10µM*,-5,-1%,0%,-9%,19%
